The list is not random: actives were taken first. Their share in the collection is about 17%.
DT40 TDP1 CPT: DT40-hTDP1 cell growth loss with CPT. chicken DT40 Tdp1-/-;hTDP1 cells + 20 nM CPT, ATP luminescence, 48 h. AID 686979. Potency, µM (series often up to 46.2 µM), without a hit: at the top dose activity change, negative = growth inhibition, actives largely listed as inhibitors. hit rate 12% among 420,000; note: % is set by controls: 0 for no effect and ±100 for the full control effect; nearly all actives have a fitted effect of over 55% in size
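Cell growth measured by CellTiter-Glo luminescence after a minimum 48 h, 37 C compound exposure with 20 nM CPT in Tdp1-knockout DT40 cells stably expressing hTDP1, seeded 400/well; qHTS titration format.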
TDP1 inh: inhibitors of human tyrosyl-DNA phosphodiesterase TDP1; hit rate 0.28% among 350,000; AID 485290; Potency, µM (series often up to 130 µM), inactives show top-dose activity change, negative = inhibition, actives largely listed as inhibitors; Q9NUW8; recombinant TDP1, AlphaScreen DNA substrate cleavage; note: % is set by controls: 0 for no effect and ±100 for the full control effect; nearly all actives have a fitted effect of over 40% in size
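Recombinant human Tdp1 (E. coli-expressed, 1 nM final) preincubated with compounds 15 min at room temperature, then 5'-biotin/3'-phosphotyrosine-FITC DNA substrate (15 nM final) added for 5 min. AlphaScreen beads (10 ug/ml final) added 10 min; cleavage lowers signal.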
TDP1 cell noCPT: qHTS for Inhibitors of human tyrosyl-DNA phosphodiesterase 1 (TDP1): qHTS in cells in absence of CPT | Potency, µM (titrated, usually from 46.2 µM), for the others: top-dose activity change, negative = growth inhibition, most hits filed as inhibitors | DT40 Tdp1-/- hTDP1 cells, no CPT, ATP luminescence, 48 h | hit rate 15% among 420,000; note: % is set by controls: 0 for no effect and ±100 for the full control effect; nearly all actives have a fitted effect of over 55% in size
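Compound effects on proliferation are scored in DT40 Tdp1-/-;hTDP1 cells in the absence of CPT. ATP levels (CellTiter-Glo luminescence) are recorded after a ≥48 hr, 37 °C incubation.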
ClpP mod: qHTS Assay for Activators of ClpP | Potency, µM (highest dose often 57.5 µM), without a hit: at the highest dose activity change, negative = active | hit rate 1.9% among 340,000 | ATP-dependent Clp protease proteolytic subunit (Bacillus subtilis (strain 168)), P80244 | AID 651965, 2013 | purified B. subtilis ClpP, FRET peptide cleavage, 20 min; active = well fitted falling curve with a large enough effect; inconclusive = small, poorly fitted or top-dose-only effect; inactive = no such curve, though single readings can be large or run the other way; note: the source files actives as falling curves though it sought activators and does not explain the sign; nearly all actives have a fitted effect of over 65% in size
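Buffer: 100 mM Tris/HCl pH8, 100 mM KCl, 0.05% low protease BSA, 2.5% glycerol, 0.01% Tween-20. ClpP 10 microg/mL final; 20 min RT; delta FRET normalized to ADEP and DMSO controls.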
* marks the source's active call; other numbers are inactive results; ? = inconclusive; . = no result given; ! = not active in a repeat; [ ] = remark or other dose. Unless noted, calls come from the whole dose curve; as a rule, active = well fitted curve in the direction sought with a large enough effect; inconclusive = small, poorly fitted or top-dose-only effect, or another doubt; inactive = no such curve, though single readings can be large; an effect the other way counts as inactive or inconclusive. Potency is the fitted concentration of half-maximal effect.

SMILES	DT40 TDP1 CPT	TDP1 inh	TDP1 cell noCPT	ClpP mod
CC(C)n1c(/C=C/[C@H](O)C[C@H](O)CC(=O)O)c(-c2ccc(F)cc2)c2ccccc21	18µM*	5%	29µM*	4%
CCOP(=O)(OCC)C(O)c1ccccc1 (configuration not stated)	1%	.	-27%	1%
CC[N@+]1(C)CCC[C@@H](OC(=O)C(O)(c2ccccc2)c2ccccc2)C1	.	2%[56.1 µM]	.	.
O=c1c2ccccc2nc(/C=C\c2ccc(F)cc2)n1-c1ccccc1F	23µM*	13%	?	-1%
C[C@H]1CCC/C=C/C2C[C@H](O)CC2[C@H](O)/C=C/C(=O)O1 (some centres not stated)	0.23µM*	3%	0.18µM*	-2%
CCS(=O)CCSP(=O)(OC)OC (configuration not stated)	12%	10%	-5%	.
O=C1Nc2ccc(Br)cc2C(c2ccccc2)=NC1O (configuration not stated)	?	.	?	-1%
Cc1ccc(NC(=O)c2cc(S(=O)(=O)N3CCOCC3)c(Cl)cc2Cl)cc1	?	-9%[12.3 µM]	18µM*	-4%
[Cl][In]([Cl])[Cl]	?	0.5µM*	-9%[92.5 µM]	1%
CC(C)c1ccc(Cc2cn3cc(-c4cc5ccccc5oc4=O)nc3s2)cc1	0.26µM*	-1%	0.18µM*	6%
Cc1ccc(-n2c(/C=C/c3ccccc3)nc3ccccc3c2=O)cc1C	16µM*	10%	23µM*	0%
C/C(=N\Nc1ccccc1)c1c(O)n(Cc2ccccc2)c(=O)[nH]c1=O	15µM*	3%	?	-2%
Cc1cccc(C)c1NC(=O)CN1CCCC1=O	-2%	.	-8%	.
CCOc1ccc2nc(N3CCC(C(=O)Nc4ccc(Br)cc4F)CC3)sc2c1	12µM*	-3%	13µM*	0%
CN[C@@H](C)Cc1ccccc1	-3%[92.5 µM]	.	-11%[92.5 µM]	.
Ic1cncc(OC[C@@H]2CCN2)c1	14%	11%	-1%	.
CS(=N)(=O)CC[C@H](N)C(=O)O (some centres not stated)	.	5%	.	.
Cc1oc(-c2ccccc2)nc1CN1C(=O)CN=C(c2ccccc2)c2ccccc21	18µM*	5%	?	0%
CCCCC/C=C\C/C=C\C/C=C\C/C=C\CCCC(=O)Nc1ccc(O)cc1C	.	11%	.	.
NCc1cccnc1	12%	5%	-11%	.
CC(=O)OC1CCC2(C)C(CCC3C4CC(N5CC5)C(C(C)=O)C4(C)CC(=O)C32)C1 (configuration not stated)	12µM*	.	15µM*	-4%
O=C1NCN(c2ccccc2)C12CCN(C(c1cc3ccccc3o1)c1nnnn1C1CCCC1)CC2 (configuration not stated)	?	.	?	-3%
Fc1ccc2c(c1)nnn2C1CCN(Cc2nnnn2CCc2ccccc2)CC1	?	2%	?	0%
O=C1CC(N2CCC(n3c(=O)[nH]c4ccccc43)CC2)C(=O)N1c1ccc(F)cc1 (configuration not stated)	-13%	-10%	-29%	1%
Cc1ccc(NC(=O)C2CCCN(C(=O)c3cnn(-c4ccccc4)c3-n3cccc3)C2)cc1 (configuration not stated)	15µM*	5%	18µM*	-2%
SMILES	DT40 TDP1 CPT	TDP1 inh	TDP1 cell noCPT	ClpP mod
O=C(Cn1c(=O)n(CC2CCC(C(=O)NCCc3ccccc3)CC2)c(=O)c2ccccc21)Nc1cccc(F)c1 (configuration not stated)	?	2%[12.3 µM]	?	-13%
COC(=O)C1=C(c2ccc(C(C)=O)cc2)C[C@@H]2CC[C@H]1N2C(=O)N1CCCCC1	21µM*	1%	16µM*	2%
CC1CCCC(=O)CCC/C=C/c2cc(O)cc(O)c2C(=O)O1 (configuration not stated)	3%	12%[56.1 µM]	-15%	.
COCCOC(=O)c1c(N)n(Cc2ccc(OC)cc2)c2nc3ccccc3nc12	?	-2%	21µM*	25%
CC(C)(C)OC(=O)N1CCC(c2c(C(=O)N3CCN(Cc4ccccc4)CC3)cnn2-c2ccc(Cl)cc2)CC1	26µM*	4%	21µM*	-3%
CC(=O)OC1CC[C@@]2(C)C(=CC[C@H]3[C@@H]4CC[C@H](C(C)=O)[C@@]4(C)CC[C@@H]32)C1 (some centres not stated)	.	26%	.	.
CCCCCCn1c(=O)c(C(=O)Nc2cccc(C)n2)c(O)c2ccccc21	3.7µM*	.	3.7µM*	1%
Cn1c(=O)c2c(ncn2CC(=O)Nc2nc(-c3ccccc3Cl)cs2)n(C)c1=O	?	6%	-18%	-1%
CCN(CC)c1ccc(C=C2C(=O)NC(=S)NC2=O)cc1	?	.	15µM*	1%
NNC(N)=O	-1%	2%	2%	-1%
CCCC[C@H](CN(N=O)[C@@H](Cc1ccccc1)CN(C)N=O)N(CCc1ccccc1)N=O	?	3%	?	0%
COc1cc2c(cc1OC)C(C1c3cc4c(cc3CCN1C)OCO4)OC2=O (configuration not stated)	1%	0%	5%	5%
Cc1ccc(NC(=O)Cn2c(=O)oc3cc(S(=O)(=O)N4CCCCCC4)ccc32)cc1Cl	12µM*	-5%	21µM*	0%
CN1CC[C@@]2(c3cccc(O)c3)Cc3nc4ccccc4cc3C[C@H]2C1	27µM*	7%	?	.
Cc1c(C=C2C(=O)NC(=O)NC2=O)c(=O)n(-c2ccccc2)n1C	19%	-6%	6%	-1%
Cc1coc2c1CCC(C)C2 (configuration not stated)	.	5%	.	.
c1ccc(Nc2ccc(Nc3ccccc3)cc2)cc1	?	10%	6.5µM*	?
NC(N)=N/N=C/c1ccc(N2CCOCC2)cc1	4.6µM*	3%	4.6µM*	4%
O=C(/C=C/c1ccc(Br)cc1)NC(=S)N1C[C@H]2C[C@H](C1)c1cccc(=O)n1C2	12%	.	4%	-2%

Screening data as filed in PubChem.
